Most compounds without a hit are left out; they make up all but 7.4% or so of the library.
ELG1 genotoxic: induces genotoxicity in HEK293T cells with luciferase-tagged ELG1 | 330,000 compounds, 1.3% hits | HEK293T ELG1-luciferase reporter, luminescence, 16 h | Potency, µM (titrated, usually from 46 µM), for the others: at the top dose activity change, positive = activation, usual class: activators | AID 504466; further: % of control where 0% means no effect; nearly all actives have a fitted effect of over 60% in size
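HEK293T cells expressing luciferase-tagged ELG1 were treated with compound or DMSO for 16 hr at 37°C. Luciferase activity was then read after 30 min with ONE-Glo at room temperature; rising signal flags genetic stress.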
FLuc modulator: firefly luciferase modulation, counter-screen for miR-21 project | 360,000 compounds, 6.9% hits | AID 588342 | purified FLuc, Km substrates, luminescence inhibition | Potency, µM (top dose mostly 57.5 µM), for the others: at the highest dose activity change, negative = inhibition, usual class: inhibitors | P08659;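 further: plate controls were vehicle for no effect and reference inhibitor for full effect; nearly all actives have a fitted effect of over 55% in size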
Target sequence (P08659 whole entry, looked up): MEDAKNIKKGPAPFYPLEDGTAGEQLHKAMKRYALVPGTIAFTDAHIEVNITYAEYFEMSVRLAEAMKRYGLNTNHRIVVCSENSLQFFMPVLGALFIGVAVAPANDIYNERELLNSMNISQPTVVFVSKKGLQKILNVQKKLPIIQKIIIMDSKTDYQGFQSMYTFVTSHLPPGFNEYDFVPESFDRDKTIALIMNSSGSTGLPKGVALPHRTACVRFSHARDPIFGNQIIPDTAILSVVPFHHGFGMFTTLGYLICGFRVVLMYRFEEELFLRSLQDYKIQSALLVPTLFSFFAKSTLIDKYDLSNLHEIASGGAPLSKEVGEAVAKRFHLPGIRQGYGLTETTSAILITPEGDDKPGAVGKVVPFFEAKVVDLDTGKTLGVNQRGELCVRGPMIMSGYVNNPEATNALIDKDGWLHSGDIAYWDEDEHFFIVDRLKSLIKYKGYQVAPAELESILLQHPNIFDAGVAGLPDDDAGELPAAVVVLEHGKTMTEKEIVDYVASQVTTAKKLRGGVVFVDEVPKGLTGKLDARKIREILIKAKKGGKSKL
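Biochemical qHTS of compounds, final roughly 60 µM downward over six points, against 10 nM purified firefly luciferase using Km concentrations of substrates (10 uM D-luciferin, 10 uM ATP) in Tris acetate pH 7.5 buffer; luminescence output.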
SMN2 splice up: increases expression of the SMN2 splice variant; HEK293 SMN2-luciferase splicing reporter, luminescence, 30-36 h; 210,000 compounds, 2.8% hits; AID 1458; Potency, µM (series often up to 46.1 µM), for inactives: at the top dose activity change, positive = activation, hits mostly activators; further: % of control where 0% means no effect; nearly all actives have a fitted effect of over 55% in size
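qHTS luciferase splicing reporter: luminescence rises when SMN2 exon 7 is included in transfected HEK293 cells. Compound exposure lasted 30-36 h at 37C, with 4.5 mM final sodium butyrate as control, followed by a ONE-Glo read.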
NPC1 prom act: NPC1 promoter activation. Huh7 NPC1 promoter luciferase reporter, 24 h. Potency, µM (highest dose often 9.22 µM), inactives show at the top dose activation, usual class: activators. 320,000 compounds, 2.4% hits. AID 485313; further: % of control where 0% means no effect; nearly all actives have a fitted effect of over 60% in size
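In 1536-well qHTS, Huh7 cells harboring an NPC1 promoter–luciferase construct received compound for 24 h; activation was quantified by luminescence following luciferase reagent addition.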
Rab9 promoter act: activates the Rab9 promoter. Huh7 Rab9 promoter-luciferase reporter, luminescence, 24 h. Potency, µM (doses to about 9.22 µM), inactives show at the highest dose activation, negative = inhibition, usual class: activators. 320,000 compounds, 2.8% hits. AID 485297; further: % of control where 0% means no effect; nearly all actives have a fitted effect of over 60% in size
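Cells were plated at 1500 per well in reduced-serum medium with 10% FBS and left 2 h. Compound in DMSO was then added for 24 h at 37 °C. Reporter signal was read by luminescence after 10 min with luciferase detection reagent.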
An asterisk follows results filed as active; ? = inconclusive; . = no result shown; ! = a repeat was not active; [ ] = another dose, or the depositor's remark. The call rests on the fitted dose curve; in most records, active means well fitted curve in the direction sought with a large enough effect; inconclusive means small, poorly fitted or top-dose-only effect, or another doubt; inactive means no such curve, though single readings can be large; an effect the other way counts as inactive or inconclusive. Potency means the concentration at half of the fitted maximal effect.

SMILES	ELG1 genotoxic	FLuc modulator	SMN2 splice up	NPC1 prom act	Rab9 promoter act
COc1ccc2c(c1)CCc1c(C(=O)Nc3c(C)nn(Cc4ccc(C)cc4)c3C)noc1-2	.	-4.6%	3.2%	.	.
CCc1cc2c(=O)c(-c3nc4ccccc4n3C)coc2c(CN2CCCCC2C)c1O (stereo unspecified)	-7.4%	1.0%	.	-1.0%	-3.7%
COc1ccc(NC(=O)c2sc3nc4c(cc3c2N)CN(C(C)C)CC4)c(OC)c1	.	-10.0%	-58.5%	.	.
Cc1ccc(-c2nn(-c3ccccc3)cc2CO)o1	?	12µM*	8.91µM*	?	?
Cc1ccc(C)c(NC(=O)C(Cc2ccccc2)n2cccc2)c1 (stereo unspecified)	.	0.9%	-48.4%	.	.
O=C(CC(=O)c1ccccc1)Nc1ccc(Cl)cc1	13.3%	15.1µM*	.	?	?
Cc1cccc(CNC(=O)CN2C(=O)CSc3c2c(C)nn3-c2ccccc2)c1	.	1.8%	.	.	.
O=C(Nc1ccon1)c1sc2cc(F)ccc2c1Cl	?	?	22.4µM*	3.16µM*	2.51µM*
Fc1ccc(-c2cn3ccccc3n2)cc1	?	2.69µM*	.	0.708µM*	0.562µM*
COc1ccc(C(=O)C2CCN(C(=S)NCCc3ccc(OC)c(OC)c3)CC2)cc1	-3.9%	19µM*	.	-9.4%	-19.6%
Cc1c(C(=O)Nc2cccc(F)c2)cnn1-c1ccccc1	?	6.01µM*	.	1.58µM*	1.41µM*
CCOc1ccc(S(=O)(=O)N(C)c2ccc(OCC(=O)Nc3nccs3)cc2)cc1	-12.6%	3.9%	-15.1%	-2.0%	-1.3%
COC(=O)C(C)Oc1ccc(-c2nccc(-c3ccc(F)cc3)n2)cc1 (stereo unspecified)	3.6%	15.1µM*	.	7.4%	0.0%
Cc1ccc(C(=O)NCC(=O)NC2CCC(C)CC2)s1 (stereo unspecified)	5.7%	2.1%	.	-0.2%	2.4%
C=CCN(Cc1ccc(Cl)s1)C(=O)c1ccc(F)c(S(=O)(=O)N2CCOCC2)c1	-2.1%	.	.	.	.
COc1ccc(C)cc1S(=O)(=O)N1CCN(c2ccccc2)CC1	-0.7%	-0.6%	.	-2.6%	1.6%
COc1ccc(NC(=O)c2oc3ccccc3c2NC(=O)C2CC2)cc1OC	-7.4%	16.9µM*	.	-1.1%	6.0%
Cc1cc(C)c(C#N)c(SCC(=O)Nc2ccccc2C(N)=O)n1	?	12µM*	12.6µM*	2µM*	1.26µM*
CCC(=O)Nc1cccc(-c2cn3ccsc3n2)c1	5.9%	16.9µM*	24.4%	14.0%	-4.3%
O=C(Nc1ccccc1N1CCOCC1)c1cnccn1	1.4%	0.8%	0.1%	-7.7%	4.3%
S=C(NCc1ccc(Cl)cc1)NN1CCOCC1	0.1%	2.6%	-3.7%	0.4%	1.0%
CCCC/C=C/C(NC(=O)c1ccco1)c1ccccc1 (stereo unspecified)	.	.	-26.5%	.	.
Cc1cccc(NS(=O)(=O)c2ccc(C)c(C(=O)N(C)C3CCN(C)CC3)c2)c1	0.0%	-1.5%	.	-0.9%	-0.9%
Cc1sc(NC(=O)c2cccs2)nc1-c1ccccc1	1.3%	10.7µM*	.	25.1%	?
O=C(Nc1cccnc1)c1sc2cccc(F)c2c1Cl	-2.7%	8.49µM*	?	?	?
SMILES	ELG1 genotoxic	FLuc modulator	SMN2 splice up	NPC1 prom act	Rab9 promoter act
CCOC(=O)c1ccc(Nc2sc(C(=O)c3cccc([N+](=O)[O-])c3)c(N)c2C#N)cc1	3.7%	-1.6%	.	-28.1%	-30.6%
O=C(C=C=Nc1ccccc1)C(=O)N=C=Cc1ccccc1	?	4.78µM*	.	-12.9%	-36.4%
CCc1ccc2c(COC(=O)c3n[nH]c4ccccc34)cc(=O)oc2c1	?	5.36µM*	?	?	?
CCOc1ccccc1N1CC(C(=O)Nc2c(C)n(C)n(-c3ccccc3)c2=O)CC1=O (stereo unspecified)	10.3%	5.6%	-6.3%	-1.4%	2.8%
CCOC(=O)Cc1c(C)nc2c(-c3ccccc3)c(-c3ccccc3)[nH]n2c1=O	-3.8%	-11.8%	4.47µM*	2.2%	0.3%
CN(C)c1ccc(CNS(=O)(=O)c2ccc3[nH]c4c(c3c2)CCCCC4)cc1	.	-14.2%	.	.	.
C[N+](C)(C)c1ccc([C@H](N)C(=O)O)cc1	.	.	-4.3%[9.22 µM]	.	.
Cc1ccc(CNc2ccc(N3CCOCC3)cc2)s1	4.11µM*	0.953µM*	17.8µM*	2.51µM*	3.55µM*
COc1cccc(-c2cn3c(n2)sc2cc(C(=O)NC4CCCCCC4)ccc23)c1	.	-14.6%	.	.	.
CCCCN(C)CCCNC(=O)c1ccc2nc(N3CCCCC3)sc2c1	.	3.7%	15.4%	.	.
COc1ccccc1N1CCN(C(=O)c2c(C)oc3ncn(C)c(=O)c23)CC1	.	-0.1%	.	.	.
COc1ccc(C(=O)Nc2cccc(/C=C/c3nc4ccccc4c(=O)[nH]3)c2)cc1	-3.8%	?	.	27.1%	3.16µM*
CCCC(=O)Nc1nc(-c2ccc3c(c2)OCCO3)cs1	2.59µM*	6.01µM*	8.91µM*	1.78µM*	3.16µM*
Cc1cccc(CN2C(=O)CCSc3ccc(Cl)cc32)c1	-1.9%	1.9%	-17.6%	-5.0%	0.3%
O=C(Nc1ccc(NC(=O)c2ccco2)nc1)c1ccco1	4.3%	4.78µM*	2.51µM*	0.398µM*	0.316µM*
CCCCOc1ccc(C(=O)N=c2sccn2C)cc1OC	?	12µM*	.	3.55µM*	2.82µM*
CCOc1ccc(S(=O)(=O)Nc2ccc3c(c2)N(C(C)=O)CCC3)cc1	.	-4.0%	.	.	.
Cc1ccccc1CN1CCNC(=O)C1CC(=O)NC1CCCCCCC1 (stereo unspecified)	1.0%	-1.5%	.	-2.3%	0.1%
COc1cc2cc[n+](Cc3ccc([N+](=O)[O-])cc3)cc2cc1OC	-3.6%	1.3%	.	-7.4%	-1.9%[1.84 µM]
O=C(CN1C(=O)NC2(CCCC2)C1=O)OCC(=O)c1cccc(Cl)c1	1.5%	0.5%	.	-2.2%	-5.1%
N/C(=N\OC(=O)c1ccc(Br)cc1)c1ccncc1	?	4.78µM*	?	?	?
CCCN(CCC)S(=O)(=O)c1ccc(C(=O)Nc2ccc(S(=O)(=O)Nc3nnc(CC)s3)cc2)cc1	-1.3%	9.3%	.	-2.1%	-1.9%
O=S(=O)(CCc1ccncc1)C1Cc2cccc3cccc1c23 (stereo unspecified)	-5.4%	3.2%	.	1.2%	-2.0%
Cc1cc(NC(=O)CSc2nnnn2C2CCCC2)no1	1.4%	1.8%	16.3%	-1.8%	-0.6%
Cc1ccc(C(=O)OCC(=O)c2ccc[nH]2)s1	?	?	18.6%	11.4%	?
Clc1ccc(N=C2SCC3CCCCN23)cc1 (stereo unspecified)	26.2%	9.53µM*	.	3.98µM*	2.51µM*
C/C(=N\NC(=O)c1sccc1C)c1ccncc1	10.3µM*	16.9µM*	.	?	3.16µM*
Cc1ccc(OCC(=O)Nc2cccnc2Cl)cc1C	13.9%	?	.	-4.3%	-3.8%
CSc1ncc(Cl)c(C(=O)Nc2ccc(S(=O)(=O)Nc3nccc(C)n3)cc2)n1	6.51µM*	10.7µM*!	14.5%	1.78µM*	1.41µM*
Cc1nnc2sc(-c3ccc(N(C)C)cc3)nn2c1=O	16.4µM*	7.57µM*	.	3.16µM*	?
